Drawing on PubChem BioAssay AID430 (Sanford-Burnham Center for Chemical Genomics, 2006), this text covers cytotoxicity for 98 compounds.

Structures are written as SMILES. The whole screen tested about 63,000 compounds, of which about 1,100 (1.7%) were called active. Only a selection was taken, and actives are over-represented in it overall. Potency and affinity values are given separately. Unmarked numbers belong to inactive results. Rule as the data show it: active = cytotoxicity above about 50%; inactive = the rest.

A short description of the assay: cytotoxicity in HPDE-C7 cells, cell-based, fluorescence, HTS (AID 430).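 Also: cells exposed to compound for 48 hours before viability readout; 0% = vehicle and 100% = reference cytotoxic drug.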 The note with it: HPDE-C7 pancreatic duct cells viability, at 10 µM, stronger effect = higher value.
For `CCCCC(=O)O[C@]1(C(=O)CO)CC[C@H]2[C@@H]3CCC4=CC(=O)CC[C@]4(C)[C@H]3[C@@H](O)C[C@@]21C`, the cytotoxicity is 8.3%.

As for `COc1ccc2[nH]c(=O)c(CN(Cc3nnnn3Cc3ccco3)C3CCCCC3)cc2c1`, the cytotoxicity was 24.6%. The value for `COc1cccc(C2=NOC(C(=O)NCc3ccco3)C2)c1` (stereo not drawn) was 40.7%; that for `CCCSc1ccc2nc(NC(=O)OC)[nH]c2c1` was 67.1% (active); that for `CC(=O)Oc1c(S(=O)(=O)c2ccccc2)c(C)nn1C(C)(C)C` was 13.3%.

As for `CCSc1nnc(NC(=O)C(Cc2ccccc2)n2cccc2)s1` (stereo not drawn), the cytotoxicity was -8.7%. Take `Cc1cccc(N2CCN(C(=O)c3ccncc3)CC2C)c1` (stereo not drawn): the cytotoxicity was -2.2%. Under `COC(=O)c1c(NC(C)=O)sc2c1CCCC2` stands -2%; under `CC1Cc2cc(-c3csc(NC(=O)Cc4cccs4)n3)ccc2N1S(C)(=O)=O` (stereo not drawn), 56.2% (active). With `COc1ccc(Cl)cc1S(=O)(=O)N1CCN(C(=O)c2cc(OC)c(OC)c(OC)c2)CC1`, the cytotoxicity is -17%. The value for `COC(=O)c1c(NC(=O)CN2CCCC(C)C2)c2c(C)cccc2n1C` (stereo not drawn) was -3.9%; that for `COc1ccc(C2C=C(c3ccccc3)Nc3nnnn32)cc1` (stereo not drawn) was -3.3%.

With `Cc1cc(NCCOCCO)n2ncc(-c3ccc(Cl)cc3)c2n1`, the cytotoxicity was 65.6% (active).

In the case of `COc1ccc(NC(C)=O)cc1NC(=O)CN1CCN(CC(=O)Nc2ccc(Cl)cc2)CC1`, the cytotoxicity is -12.5%. Turning to `O=C1N2CN(C(c3ccccc3)c3ccccc3)CN=C2SC1(CO)CO`, the cytotoxicity was -13.8%. On to `CCOc1cc2[nH]c(=O)n(CCCCC(=O)NC3CCCCCC3)c(=O)c2cc1OCC`, for which the cytotoxicity is 2.3%. The value for `O=C(Cn1c(CO)nc2ccccc21)Nc1cc(C(F)(F)F)ccc1N1CCOCC1` was 5.6%; that for `CCOc1ccc(N(CC(N)=O)S(=O)(=O)c2ccc(F)cc2)cc1` was -0.6%. As for `c1ccc(CSc2nnc3c(n2)OC(c2ccco2)Nc2ccccc2-3)cc1` (stereo not drawn), the cytotoxicity was -3.6%. Consider `C(=C\c1ccccc1)/CN1CCN(C(c2ccccc2)c2ccccc2)CC1`, for which the cytotoxicity is 13%. Under `CCOCCCn1c(=S)[nH]c2cc(C(=O)N3CCC(C(N)=O)CC3)ccc2c1=O` stands 0.3%; under `CN1CCN(C(=O)CSc2nc(-c3cccs3)ccc2C#N)CC1`, 15.3%. With `CCOC(=O)c1ccccc1NC(=O)c1cccs1`, the cytotoxicity is -6%. Under `CCOc1ccc2[nH]c(=O)c(CN(CCO)C(=O)c3ccc(Br)cc3)cc2c1` stands 6.1%; under `Cc1nc(NCCNC(=O)c2ccco2)c2c(C)c(C)sc2n1`, -13.6%. The value for `O=C(NCc1ccco1)C1CCN(S(=O)(=O)c2ccc(-n3cnnn3)cc2)CC1` was -7.4%; that for `c1ccc(-n2c(-c3ccncc3)nnc2-c2ccco2)cc1` was -33.8%; that for `O=C(OCC(=O)N(C1CCCCC1)C1CCCCC1)c1ccncc1` was 4.3%. As for `Cc1cccc(Nc2nc(NCc3ccco3)nc(N3CCOCC3)n2)c1`, the cytotoxicity is 53% (active). Under `O=C(NCc1cccs1)c1cc2ccccc2o1` stands -2.4%; under `Cc1cc(C)nc(-n2nc(C)cc2NC(=O)c2ccc(Br)o2)n1`, 25.7%; under `COc1ccc(C(=O)N2CCc3cc(OC)c(OC)cc3C2)cc1OC`, 5.8%.

Consider `COc1cc(C2C(C(=O)c3ccc(C)o3)=C(O)C(=O)N2c2cc(C)on2)ccc1O` (stereo not drawn), for which the cytotoxicity is -0.7%. Turning to `COC(=O)Cc1ccc(NC(=O)c2ccc(Br)o2)cc1`, the cytotoxicity was -2.2%. Take `Cc1ccc(-n2ncc3c(NCc4ccco4)ncnc32)c(C)c1`: the cytotoxicity was -6.7%.

`Cc1nn(-c2nc3ccccc3s2)c(N)c1-c1ccccc1`: the cytotoxicity is 6.1%. With `COc1ccccc1C1C=C(c2ccc(C)cc2)Nc2nnnn21` (stereo not drawn), the cytotoxicity is -0.5%. Under `CCn1c(C(C)NC(=O)c2ccc(OC)c(OC)c2)nc2ccccc21` (stereo not drawn) stands 5.7%; under `Cc1ccc(-c2nnc(N3CCN(S(C)(=O)=O)CC3)c3ccccc23)cc1`, -1.3%.

Consider `O=C(Nc1ccc(N2CCOCC2)c(Cl)c1)c1ccco1`, for which the cytotoxicity is -5.7%. Turning to `CCn1c(COc2cccc(C)c2)nnc1SCC(=O)N1CCCC1`, the cytotoxicity was -3.1%. The value for `O=C(O)/C=C/c1ccc(O)c(O)c1` was -18.3%; that for `CCc1nnc(NC(=O)c2cccc(C(=O)Nc3nnc(CC)s3)n2)s1` was 52.5% (active); that for `O=C(c1cccc(OC(F)F)c1)N1CCN(c2ncccn2)CC1` was -14.1%. In the case of `N=c1c2c(-c3ccccc3)c(-c3ccccc3)n(Cc3ccco3)c2ncn1CCN1CCOCC1`, the cytotoxicity was 29.6%.

Turning to `CC(C)(C)c1cc(Br)ccc1OCC(=O)Nc1ncn[nH]1`, the cytotoxicity was 21.9%.

Regarding `CCOC(=O)C(C)Sc1nc2ccccc2c(=O)n1CC` (stereo not drawn), the cytotoxicity is -15.7%. The value for `CC(c1ccco1)N(C(=O)CSc1ccc(Br)cc1)c1ccccn1` (stereo not drawn) was 9.1%; that for `CC(=O)c1ccc(C(=O)Nc2nnc(-c3ccc(Cl)cc3)o2)cc1` was 66.8% (active).

On to `CCOc1ccc2noc3c2c1C(=O)c1ccccc1-3`, for which the cytotoxicity was 29.3%. Take `CCOc1ccc(CCNC(=O)Cn2c(-c3nonc3N)nc3ccccc32)cc1OCC`: the cytotoxicity was -22.9%. The value for `N#Cc1c(NC(=O)CSc2nnc(-c3ccncc3)n2CC2CCCO2)sc2c1CCCC2` (stereo not drawn) was 4.8%; that for `CCOc1ccc(-c2[nH]ncc2Oc2ccccc2OCC)c(O)c1` was 53.9% (active); that for `Cc1cc(C(=O)N2CC(C)CC(C)C2)n(-c2ccccc2)n1` (stereo not drawn) was -6.9%. Under `Cc1ccc(C(=O)CSc2nnc(-c3ccco3)n2Cc2ccccc2)cc1` stands -16.2%; under `CCn1c(SCC(=O)N2CCCCC2)nnc1-c1ccc(S(=O)(=O)N2CCN(C)CC2)cc1`, -22%. Turning to `CCOC(=O)c1[nH]c2ccc(F)cc2c1NC(=O)CN1CCN(C/C=C/c2ccccc2)CC1`, the cytotoxicity was 64.9% (active). In the case of `CC1(C)Cc2c(C#N)c(N3CCN(C(=O)c4ccco4)CC3)nc(-c3ccco3)c2CS1`, the cytotoxicity is 51.7% (active).

Consider `CCOC(=O)C1(C)NC(c2ccc(N(C)C)cc2)C2C(=O)N(CC)C(=O)C21` (stereo not drawn), for which the cytotoxicity was -12.4%. For the compound `CCCOC(=O)c1ccc(NC(=O)c2cnccn2)cc1`, the cytotoxicity was -2%. The value for `OC1CCCN(Cc2ccc3c(c2)Cc2ccccc2-3)C1` (stereo not drawn) was -0.6%; that for `O=C(CSc1nnnn1C1CCCC1)N1CCN(C(=O)c2ccco2)CC1` was -11.8%.

As for `O=C(CCCC(=O)N(CC(=O)NC1CCCC1)C1CCCC1)Nc1ccccn1`, the cytotoxicity was -20.8%. Take `Cc1ccc2c(c1)nnn2C1CCN(C(=O)C2CCCCC2)CC1`: the cytotoxicity is -12.5%.

Take `CC(C)Sc1nc(SCC(=O)NCc2ccco2)c2c3c(sc2n1)COC(C)(C)C3`: the cytotoxicity is 24.2%. Under `c1ccc(-c2nc(NC3CC3)nc(-n3ccnc3)n2)cc1` stands 9.6%; under `CC(C)n1c(C(=O)OCC(=O)NCc2ccc3c(c2)OCO3)cc2sccc21`, 45%. The value for `COC(=O)c1ccc(C(=O)OC)nc1` was -18.5%; that for `O=C(Cc1nc2ccccc2[nH]1)NCc1ccco1` was -7.1%; that for `COc1cc2c(C#N)c(N3CCN(c4ccccc4OC)CC3)nc(N)c2c(N)n1` was 54.8% (active). As for `CCN1CCN(c2ncc(C(=O)Nc3cc(Cl)ccc3OC)c3ccccc23)CC1`, the cytotoxicity is 82.5% (active). The value for `CCOC(=O)C1=C(CSc2nc(C)ccc2C#N)OC(N)=C(C#N)C1c1cccc(OC)c1OC` (stereo not drawn) was 59.3% (active). The value for `Cc1cc(Cl)c(S(=O)(=O)NCc2ccncc2)cc1OCC(N)=O` was 5.1%; that for `O=c1[nH]c2cc3c(cc2cc1CN(CCCO)Cc1nnnn1Cc1ccc(F)cc1)OCO3` was -1.2%; that for `CN1CCN(C(=O)c2cccc(S(=O)(=O)N3CCCCC3)c2)CC1` was -2.6%. The value for `CCOCCCN(Cc1cc2cc(C)cc(C)c2[nH]c1=O)C(=O)N(CC)CC` was -8.9%; that for `NC(=O)c1cc2ccc(O)cc2oc1=Nc1ccccc1` was 5.3%. On to `CCN(CC)CCNC(=O)c1ccc2c(c1)ncn2C1CCCCC1`, for which the cytotoxicity was 0.5%. The value for `CCCOc1ccc2nc(NC(=O)OC)[nH]c2c1` was 61.4% (active).

As for `COc1cccc(C(=O)Nc2nnc(-c3cccs3)o2)c1`, the cytotoxicity was 22%.

Take `Cc1ccc(-c2cn3cccnc3n2)cc1NC(=O)c1c(-c2ccccc2Cl)noc1C`: the cytotoxicity is 40.2%. The value for `COc1ccc(C(=O)NCCn2cc(SCC(=O)Nc3cc(C)on3)c3ccccc32)cc1OC` was -41%. Consider `CCOC(=O)c1oc2ccc(S(=O)(=O)N3CCOCC3)cc2c1C`, for which the cytotoxicity was 3.6%. On to `CCOC(=O)c1c(C)oc2c1c(C=NC1CCS(=O)(=O)C1)c(O)c1ccccc12` (stereo not drawn), for which the cytotoxicity is 28.9%. Under `O=C(NC1CCN(C(=O)N2c3ccccc3Sc3ccccc32)CC1)c1ccco1` stands -12.6%. Regarding `O=C1c2oc3ccc(Br)cc3c(=O)c2C(c2cccnc2)N1Cc1ccco1` (stereo not drawn), the cytotoxicity was -14.2%.

Turning to `c1coc(-c2nnc(SCc3nc4ccccc4[nH]3)o2)c1`, the cytotoxicity is 65.9% (active). Under `OCc1nn2c(c1Br)NC(c1ccccc1)CC2C(F)(F)F` (stereo not drawn) stands -8.4%; under `CC(=O)Nc1cccc(NC(=O)CSc2ncc(-c3ccc(Cl)cc3)n2Cc2ccco2)c1`, 64% (active); under `Cc1noc(C(=O)N2CCN(c3ccc(F)cc3)CC2)c1Cl`, -11.2%. Consider `Cc1cc(C)c(C#N)c(SCS(=O)Cc2ccc(Cl)cc2)n1` (stereo not drawn), for which the cytotoxicity was 50.3% (active). Under `COc1ccc(-n2c(SCC(=O)c3c(N)n(C)c(=O)n(C)c3=O)nc3ccccc32)cc1` stands 6.1%; under `Cc1c(C(=O)Nc2ccccc2Cl)oc2ccc(S(=O)(=O)N3CCC4(CC3)OCCO4)cc12`, 22.3%. Under `Cc1cccc(N(CC(=O)NC2CCCC2)C(=O)CS(=O)CC(=O)Nc2ccc3c(c2)OCO3)c1` (stereo not drawn) stands 0.1%; under `CCN(CCN(C)C)C(=O)Cn1ncc2c1-c1cc(C)ccc1OC2`, -7.1%. With `CCOC(=O)N1CCC(NC(=O)Cn2cc3c(n2)CCC(C)C3)CC1` (stereo not drawn), the cytotoxicity is 6.2%.

For `COCCCNC(=O)CN(Cc1ccc(Cl)cc1)S(C)(=O)=O`, the cytotoxicity was -2.6%.

Regarding `O=C(c1ccc(COc2ccccc2Cl)o1)N1CCN(Cc2ccc3c(c2)OCO3)CC1`, the cytotoxicity was 87.5% (active).
